Assay results: PubChem BioAssay AID1918969 (ICCB-Longwood Screening Facility, Harvard Medical School, 2023)
The campaign covered roughly 190,000 compounds. About 280 (0.15%) were called active. This is one part of a sample in which actives are shown more often than they occur. Cut-off read from the data, not from the text of the source: active = inhibition above about 27% (passing the limit was not always enough); inactive = the rest.

Each compound was assayed on HCMV UL50-UL53 nuclear egress complex (human cytomegalovirus) (assay: inhibitors of HCMV UL50-UL53 interaction, biochemical, HTRF (AID 1918969)). Conditions: normalized percent inhibition, active compounds read high, concentration not given here.

SMILES	inhibition
CC1(C)CC(NCCNC2=CC(=C(C#N)C#N)CC(C)(C)C2)=CC(=C(C#N)C#N)C1	-0.1% (inactive)
CCC(Sc1nc2ncccc2o1)C(=O)N(Cc1ccccc1)C(C)C (stereo unspecified)	-29.3% (inactive)
O=C(COC(=O)Cc1ccc(F)cc1)Nc1ccccc1	1.8% (inactive)
CCN(CC)S(=O)(=O)c1ccc(N=Nc2c(O)[nH]c(=S)[nH]c2=O)cc1	-70.2% (inactive)
Cc1ccc2nsnc2c1S(=O)(=O)NCCc1c(C)[nH]c2ccccc12	-75.9% (inactive)
CCOC(=O)/C(C#N)=C/Nc1ccccc1	-4.4% (inactive)
CC1=Nc2c(ccc3cccnc23)C1(C)C	-24.6% (inactive)
Cc1cc(C)cc(-n2c(CCC(=O)O)ccc2-c2cccs2)c1	-19.7% (inactive)
COc1ccc(C(=O)CSc2nc3nc[nH]c3c(=O)[nH]2)cc1	-13.4% (inactive)
O=C(NCc1cc2ccccc2s1)c1ccc(N2CCOCC2)nc1	-4.6% (inactive)
Cc1ccc(Sc2c(C)[nH]n(-c3ccccc3)c2=O)cc1	-26% (inactive)
COc1ccccc1N1CCN(C(=O)Cc2csc(NC(=O)Nc3ccccc3)n2)CC1	-7.3% (inactive)
O=C1CN(S(=O)(=O)c2ccc(-c3ccc(=O)[nH]n3)s2)c2ccccc2N1	-43.4% (inactive)
Cc1ccc(NC(=O)c2sc3ncnc(N4CCN(C)CC4)c3c2C)cc1F	-16.4% (inactive)
CCc1nc(-c2cc(S(=O)(=O)N3CCCC(C(=O)Nc4ccc(C)c(F)c4)C3)c(C)s2)no1 (stereo unspecified)	-9.2% (inactive)
CCOC(=O)N1CCCC1C(=O)O (stereo unspecified)	-17.9% (inactive)
CC1=C(C(=O)OCCOc2ccccc2)C(c2cccnc2)C2=C(CC(c3ccc(Cl)cc3)CC2=O)N1 (stereo unspecified)	-27.9% (inactive)
C=C(C)C1Cc2c(C)nn(S(=O)(=O)c3ccc(C)cc3)c2C1 (stereo unspecified)	-7.3% (inactive)
O=C(NC1CCCCC1)c1ccc(-n2ccc3ccccc32)s1	37.9% (active)
N#CC(=C=[N-])c1nc2ccccc2nc1-[n+]1cccc(NC(=O)c2ccc(Br)o2)c1	-17.4% (inactive)
CC(C)(C)c1ccc(CN2C(=O)N(Cc3ccccc3)S(=O)(=O)c3ccccc32)cc1	-19.5% (inactive)
O=C(CCS(=O)(=O)c1ccc2c(c1)NC(=O)CS2)NCc1ccccc1Cl	-15.7% (inactive)
CCOc1ccc(N2CC(c3nc4ccccc4n3CCOc3ccc(OC)cc3)CC2=O)cc1 (stereo unspecified)	-33.2% (inactive)

SMILES	inhibition
COc1ccc(C2CC2/C(C)=N/O)cc1 (stereo unspecified)	-8.3% (inactive)
O=C(CN1CCN(S(=O)(=O)c2ccc3[nH]c(=O)[nH]c3c2)CC1)N1CCCCCC1	-26.1% (inactive)
CCN(C(=O)CSc1nnc(CN(c2ccc(F)cc2)S(C)(=O)=O)n1C)c1ccccc1	-23.6% (inactive)
CCCc1oc2cc(O)ccc2c(=O)c1Oc1ccc(F)cc1	3.5% (inactive)
CCN(CC)c1nc(-c2ccccc2O)nc2ccccc12	-4.1% (inactive)
CC(C(=O)OCc1ccc(F)cc1)N1C(=O)c2ccccc2C1=O (stereo unspecified)	-2.6% (inactive)
O=C(Nc1ccc2oc(-c3ccccc3Br)nc2c1)c1cccc([N+](=O)[O-])c1	7% (inactive)
COC(=O)c1sccc1NC(=O)c1cc(=O)n2c(nc3cc(C)c(C)cc32)s1	-30.2% (inactive)
CCOC(=O)c1sc2cccc(F)c2c1S(=O)(=O)N1CC=C(c2ccccc2)CC1	6.4% (inactive)
Cc1c(OCC(N)=O)ccc2c3c(c(=O)oc12)CCCC3	7.5% (inactive)
CC(NC(=O)NCc1ccccc1)c1nc(-c2ccncc2)n[nH]1 (stereo unspecified)	8.4% (inactive)
Nc1nc(Nc2ccccc2)sc1C(=O)c1ccc(Br)cc1	-4.3% (inactive)
CN(C(=O)CSc1nc(-c2ccccc2)cc(-c2ccco2)c1C#N)c1ccccc1	-15.3% (inactive)
C/C(=N\O)C(C)(C)Nc1ccccc1	24.2% (inactive)
CCc1nn(CC(=O)NCC2CCCO2)c(=O)c2cc3ccccc3n12 (stereo unspecified)	-52.3% (inactive)
Cc1c2cnn(CC(=O)NCc3ccco3)c(=O)c2c(C)n1Cc1ccccc1	-1.5% (inactive)
Cc1cc(C)c(C(N)=O)c(=O)[nH]1	-10.3% (inactive)
Cc1nnc(NC(=O)Cn2cnc3oc(C)c(C)c3c2=O)s1	-21.8% (inactive)
CCOC(=O)c1c(C)n(-c2ccc(Cl)cc2)c2ccc(Oc3nccc(Nc4ccccc4)c3C#N)cc12	-12.5% (inactive)
O=C(NC1CCCCCCC1)c1cccs1	-0.7% (inactive)
COc1cccc(NC(=O)c2c(-c3cccnc3)noc2C)c1	-15.4% (inactive)
Cn1nccc1-c1nc(-c2cccc(NC(=O)Nc3ccccc3)c2)no1	-30% (inactive)
Cc1ccc(C(CNC(=O)Nc2ccccc2)N2CCN(C)CC2)cc1 (stereo unspecified)	-33.4% (inactive)

SMILES	inhibition
COc1ccc(CC(=O)OCC(=O)Nc2cc(C)ccc2C)cc1	20.6% (inactive)
O=C(CN1C(=O)c2ccccc2C1=O)Nc1ccc2c(c1)CCC(=O)N2	-46% (inactive)
O=C(NCN1CCN(CNC(=O)c2ccccc2)CC1)c1ccccc1	-42.2% (inactive)
Cc1nn(C)cc1CN(C)C(=O)c1cnn2c(C(F)(F)F)cc(-c3ccc(Br)cc3)nc12	-24.9% (inactive)
Nc1c(C(=O)N2CCc3ccccc3C2)sc(=S)n1-c1ccccc1	3.7% (inactive)
CC1(C)Cc2cccc(Oc3ncnc4sccc34)c2O1	-13% (inactive)
CCOc1ccc(/C=C2\SC(=O)N(CCNC(=O)c3c(CC)noc3C)C2=O)cc1OC	-3.2% (inactive)
COc1ccc(N(Cc2nc3ccccc3s2)S(=O)(=O)c2cccs2)cc1	-24.9% (inactive)
COc1ccc(NC(=O)CCCSc2nc3sc(C)c(C)c3c(=O)[nH]2)cc1	-2.2% (inactive)
CCn1c(=O)c(=O)n(CC)c2cc(N3CCCCC3)c(NC(=O)c3cccc(F)c3)cc21	-3.5% (inactive)
Cc1ccc(C)c(NC(=O)Cc2coc3ccc(C)cc23)c1	-31.3% (inactive)
O=C(OCc1nc2ccccc2s1)c1coc2ccccc2c1=O	54.6% (active)
Cc1n[nH]c(C)c1Cc1ccc(N)cc1	-0.1% (inactive)
N#CCCn1cc(C=NCc2ccccc2)c(-c2cc3ccccc3o2)n1	-30.5% (inactive)
O=C(c1c(F)c(F)c(F)c(F)c1F)N(CCO)Cc1ccccc1	-6.4% (inactive)
CCOC(=O)c1ccc(N=C2SC(C(=O)Nc3ccc(C)cc3C)CC(=O)N2C)cc1 (stereo unspecified)	-8.2% (inactive)
CCOC(C(=O)c1ccccc1)c1ccccc1 (stereo unspecified)	1.5% (inactive)
COc1ccc(OC)c(NC(=O)c2cc3c([nH]c2=O)CC(C)(C)CC3=O)c1	3.5% (inactive)
CC(C)CN(CC(C)C)C(=O)CCN1C(=O)c2ccccc2C1=O	-21.3% (inactive)
COc1ccc(OCC(=O)N2N=C(c3ccc(Cl)cc3)CC2c2ccco2)cc1 (stereo unspecified)	-31.7% (inactive)
CC1CCN(C(=O)Cn2ncc3c4ccccc4n(Cc4ccccc4)c3c2=O)CC1	-7.3% (inactive)
COc1ccccc1CNC(=O)C1CCN(c2ncnc3c2sc2nc(C)cc(-c4ccccc4)c23)CC1	-7.4% (inactive)
CC(C)(Oc1ccc(Cl)cc1)C(=O)OCCN1CCCC1=O	16.4% (inactive)

SMILES	inhibition
C=CCn1c(=O)c(C(=O)NCc2ccc3c(c2)OCO3)c(O)c2ccccc21	-23.4% (inactive)
CC12CCOC1N(c1ccccc1)c1ccccc12 (stereo unspecified)	-18.7% (inactive)
COC(=O)c1cc(OC(=O)c2cc(OC)cc(OC)c2)cc(C(=O)OC)c1	6.8% (inactive)
CC1(C)CC(=O)C2=C(C1)N(Cc1ccco1)C(=O)C2(NC(=O)c1cccs1)C(F)(F)F (stereo unspecified)	-5.4% (inactive)
CC1CCN(S(=O)(=O)c2ccc3ncn(CC(=O)N4CCCCC4C)c(=O)c3c2)CC1 (stereo unspecified)	3.7% (inactive)
CCOC(=O)C1C(=O)CC(=O)C(C(=O)OCC)C1c1ccccc1 (stereo unspecified)	-6.9% (inactive)
CC1CCN(C(=O)c2cn(C)cc3c(=O)n(-c4ccccc4)nc2-3)CC1	-66.2% (inactive)
Cc1cc(=O)n2[nH]c(CN(C(=O)CC(C)C)c3ccc(Cl)cc3)nc2n1	-9.7% (inactive)
Cc1cc(C)c2[nH]c(=O)c(CN(C(=O)Nc3ccccc3F)C3CC3)cc2c1	-21% (inactive)
CCOC(=O)c1cccc(NC(=O)c2ccc(CN3CC(=O)N4CSCC4C3=O)cc2)c1 (stereo unspecified)	-6.4% (inactive)
CCOc1ccc(NC(=O)CS(=O)(=O)c2cccc3nsnc23)cc1	-37.5% (inactive)
O=C(Cc1nc2ccccc2n1C(F)F)c1ccccc1	-21.1% (inactive)
Cc1ccc(NC(=O)Cn2cnc3ccc(S(=O)(=O)N4CCC(C)CC4)cc3c2=O)cc1F	-4.6% (inactive)
Cc1c(C(=O)O)sc2ncnc(N3CCN(c4ccccn4)CC3)c12	-8.6% (inactive)
O=C(O)CCCOc1ccc(Cl)cc1	-22.4% (inactive)
CCc1nc(-c2cc(S(=O)(=O)N3CCC(C(=O)Nc4cccc(OC)c4)CC3)c(C)s2)no1	-7.1% (inactive)
COc1nc(N)c(C#N)c(-c2ccccc2)c1C#N	5.4% (inactive)
COC(=O)c1sccc1NC(=O)Cn1c(=O)nc(-c2ccccc2F)c2cc(Cl)ccc21	-19.3% (inactive)
CCOC(=O)C1(C2(O)C(=O)c3ccccc3C2=O)CCCC1=O (stereo unspecified)	7.6% (inactive)
O=S(=O)(NCCc1ccccn1)c1cc(Cl)cc(Cl)c1O	-28.9% (inactive)
Nc1nc(N)nc(SCC(=O)N2CCCC2)n1	-9.6% (inactive)
CC(C)CCNC(=O)C1(C)Cn2c(cc3ccccc32)C(=O)N1C1CC1 (stereo unspecified)	-9.6% (inactive)
